# Measured values reported in the supplement of paper PMC10646978.
# ± gives the standard deviation.
# Key:
# Conditions in all cases: modulator concentration 10 µM
# [1] = tested on: RAW-Dual (murine macrophage reporter line); experiment: NF-kB reporter (SEAP) activity fold change vs agonist alone; higher = enhanced NF-kB activity
# Method in brief: (§1)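 Overnight stimulation with a PRR agonist followed pre-incubation for 1 hour at 37 °C with compound at 10 μM final. This was done in RAW-Dual murine macrophage reporter cells seeded at 50 000 per well in 384-well plates. NF-κB (SEAP, QUANTI-Blue absorbance at 620 nm) and IRF (Lucia luciferase, QUANTI-Luc luminescence) were read from the supernatant. Each reporter's fold change relative to the mean agonist-only control on the same plate was averaged over replicate plates.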
# [2] = tested on: RAW-Dual (murine macrophage reporter line); experiment: IRF reporter (Lucia luciferase) activity fold change vs agonist alone; higher = enhanced IRF activity
# Method in brief: as §1
# [3] = tested on: RAW-Dual (murine macrophage reporter line); experiment: viability score (confluency relative to resting cells, overnight) (fraction); higher = more viable, active = viable (0.7 or more)
# Method in brief: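 Compound was added at a final 10 μM to RAW-Dual macrophages in 384-well plates and left overnight. Confluency was imaged with IncuCyte, and two masks were generated in IncuCyte software over all imaged wells. Each viability score is confluency relative to resting cells, and a compound met the cutoff only when both masks were above 70% of resting cells.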
# [4] = agonist: CpG ODN 1826 0.5 ug/mL
Compound,"NF-kB reporter [1, 4]",NF-kB reporter ([1]; agonist: LPS 0.1 ug/mL),NF-kB reporter ([1]; agonist: MPLA […]),IRF reporter ([2]; agonist: 3'3'-cGAMP 10 ug/mL),IRF reporter ([2]; agonist: LPS 0.1 ug/mL),IRF reporter ([2]; agonist: MPLA […]),viability score [3]
CC(C)Sc1ccc(CC(=O)N2CCC(S(C)(=O)=O)C2)cc1 (configuration not stated),0.975 ± 0.12,1.12 ± 0.1,0.973 ± 0.17,0.946 ± 0.053,1.12 ± 0.07,1.29 ± 0.17,0.993 (active)
N[C@@H](Cc1cc(I)c(Oc2cc(I)c(O)c(I)c2)c(I)c1)C(=O)O,0.496 ± 0.045,0.804 ± 0.069,0.908 ± 0.19,0.572 ± 0.044,1.15 ± 0.2,1.23 ± 0.31,1.03 (active)
O=C(Nc1ccc(Cl)cc1)C(Sc1ccccc1)c1ccccc1 (configuration not stated),0.994 ± 0.11,1.02 ± 0.1,0.926 ± 0.065,0.989 ± 0.037,1.38 ± 0.26,1 ± 0.081,1.02 (active)
CC1=NN(C(=O)CCCc2ccccc2)C(O)(c2ccc(Cl)cc2)C1 (configuration not stated),0.923 ± 0.1,1 ± 0.13,1.02 ± 0.049,0.899 ± 0.2,1.1 ± 0.065,1.13 ± 0.15,0.999 (active)
CCN(CC)CCNC(=O)c1c(C)[nH]c(/C=C2\C(=O)Nc3ccc(F)cc32)c1C,0.102 ± 0.0079,0.192 ± 0.015,0.475 ± 0.031,0.0578 ± 0.003,0.0794 ± 0.014,0.0928 ± 0.022,0.359 (inactive)
C1CCC(N2NC2C2NN2C2CCCCC2)CC1 (configuration not stated),1.01 ± 0.22,1.03 ± 0.11,0.964 ± 0.091,0.938 ± 0.024,1.23 ± 0.19,1.05 ± 0.11,1.01 (active)
CCN(CC)c1ccc(C=C(C#N)C#N)c(OC(C)=O)c1,1.07 ± 0.064,0.895 ± 0.065,0.884 ± 0.057,0.76 ± 0.034,0.995 ± 0.069,0.977 ± 0.12,1.01 (active)
O=C(CC1Sc2ccccc2NC1=O)Nc1ccccc1 (configuration not stated),0.945 ± 0.084,0.877 ± 0.071,1.03 ± 0.18,0.754 ± 0.11,1.32 ± 0.29,1.41 ± 0.38,1.02 (active)
COc1ccc2[nH]c(S(=O)Cc3ncc(C)c(OC)c3C)nc2c1 (configuration not stated),1.22 ± 0.23,1.01 ± 0.26,0.909 ± 0.065,0.83 ± 0.028,1.11 ± 0.27,0.934 ± 0.074,0.99 (active)
O=C1c2ccccc2C(=O)c2c1ccc(O)c2O,1.03 ± 0.098,1.06 ± 0.054,1.02 ± 0.027,0.948 ± 0.084,0.949 ± 0.039,0.978 ± 0.076,0.999 (active)
Cc1ccc(C23CC4CC(CC(CN)(C4)C2)C3)cc1C.Cl,0.652 ± 0.44,0.309 ± 0.056,1.08 ± 0.35,0.11 ± 0.0065,0.32 ± 0.1,0.256 ± 0.11,0.51 (inactive)
COc1ccc(-c2cc(=O)oc3cc(OCc4cc5c(cc4Cl)OCO5)ccc23)cc1,0.738 ± 0.058,0.829 ± 0.13,1.08 ± 0.11,0.983 ± 0.053,1.17 ± 0.068,1.16 ± 0.15,1.01 (active)
COc1ccc(OC)c2sc(NC(=O)C(C)C)nc12,0.97 ± 0.075,1.02 ± 0.059,1 ± 0.031,0.837 ± 0.06,0.885 ± 0.11,0.828 ± 0.14,0.993 (active)
CCCCCn1c(=O)[nH]c2cc(C(=O)N3CCN(C(=O)OCC)CC3)ccc2c1=O,1.12 ± 0.065,1.09 ± 0.068,1.02 ± 0.069,1.01 ± 0.035,1.45 ± 0.11,1.24 ± 0.14,0.974 (active)
COc1cc(C(=O)Nc2ccc(-c3ccc(N4CCC(C)CC4)nn3)cc2)cc(OC)c1OC,0.862 ± 0.1,0.879 ± 0.073,0.754 ± 0.12,1.02 ± 0.087,1.26 ± 0.11,1.59 ± 0.12,0.913 (active)
O=c1[nH]c(=O)n(C2CC(O)C(CO)O2)cc1F (configuration not stated),1.67 ± 0.13,0.714 ± 0.057,0.978 ± 0.1,0.321 ± 0.025,0.684 ± 0.14,0.545 ± 0.12,1.04 (active)
CCN(CC)S(=O)(=O)c1ccc(C(=O)Nc2cc(C)nn2-c2nc(C)c(C)c(=O)[nH]2)cc1,0.153 ± 0.012,0.267 ± 0.065,0.434 ± 0.015,0.883 ± 0.05,0.957 ± 0.099,0.994 ± 0.086,0.99 (active)
CNCCCN1c2ccccc2CCc2ccccc21.Cl,0.462 ± 0.11,1.14 ± 0.11,1.54 ± 0.1,0.45 ± 0.017,1.46 ± 0.2,1.88 ± 0.19,0.951 (active)
CN1CCN(c2c(F)cc3c(=O)c(C(=O)O)cn4c3c2OCN4C)CC1,1.2 ± 0.34,1.09 ± 0.093,0.971 ± 0.099,0.958 ± 0.039,1.26 ± 0.15,1.25 ± 0.12,0.995 (active)
CN(C)S(=O)(=O)N1CCC(CNC(=O)NC2CCCC2)CC1,0.963 ± 0.098,1.09 ± 0.098,0.818 ± 0.11,0.958 ± 0.1,1.04 ± 0.062,0.874 ± 0.31,1 (active)
Cc1ccc(/C(=C\CN2CCCC2)c2ccccn2)cc1.Cl.O,0.96 ± 0.26,1.11 ± 0.056,1.05 ± 0.073,0.672 ± 0.03,1.09 ± 0.13,1.31 ± 0.18,0.553 (inactive)
S=C(NCCN1CCOCC1)Nc1ccc(Cl)cc1,1 ± 0.23,0.966 ± 0.1,0.886 ± 0.12,0.71 ± 0.019,1.22 ± 0.16,1.13 ± 0.12,0.986 (active)
CNCc1cc(-c2ccccc2F)n(S(=O)(=O)c2cccnc2)c1.O=C(O)/C=C/C(=O)O,0.612 ± 0.05,1.04 ± 0.076,0.98 ± 0.021,0.931 ± 0.054,0.97 ± 0.056,0.855 ± 0.089,0.999 (active)
Cc1ccc(-c2cc(C(F)(F)F)n3nc(C(=O)NCCCN4CCOCC4)cc3n2)cc1,0.995 ± 0.083,1.06 ± 0.098,0.983 ± 0.082,0.968 ± 0.024,1.31 ± 0.22,1.13 ± 0.22,1.01 (active)
Cc1cc(=O)n2c(-c3cccc(NC(=O)c4ccc(C(F)(F)F)cc4)c3)csc2n1,0.824 ± 0.044,1.12 ± 0.09,1.68 ± 0.46,0.731 ± 0.035,1.28 ± 0.21,1.5 ± 0.44,0.99 (active)
CC1CC(=O)C2=C(C1)OC(N)=C(C#N)C2c1cccc2ccccc12 (configuration not stated),1.04 ± 0.059,1.06 ± 0.065,1.03 ± 0.11,0.988 ± 0.033,1.26 ± 0.088,1.24 ± 0.14,1 (active)
